Screens deposited in PubChem BioAssay by National Center for Advancing Translational Sciences (NCATS).
Gal4-VP16 FLuc = counter-screen for ROR gamma inhibitors: Gal4-VP16 reporter; Drosophila S2 Gal4-VP16 UAS-luciferase, luminescence, 20 h; Potency, µM (doses to about 53.6 µM), inactives show at the highest dose activity, negative = inhibition, hits mostly inhibitors; actives 3.5% (n = 310,000);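 also: Gal4-VP16 expression switched on by copper sulfate through the metallothionein promoter; potency is read from the fitted curve at half-maximal effect; % is scaled to controls: 0 for no effect and ±100 for the full control effect; nearly all actives have a fitted effect of over 50% in size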
CtBP-E1A inh = blocks the CtBP interaction with E1A. AlphaScreen GST-E1A/His-CtBP binding, 1536-well; active compounds read low. activity change, % (no concentration beside the values). actives 0.49% (n = 340,000); in the data active = activity change below about -65%; inconclusive = mostly about -30% to -63%; also: % is scaled to controls: 0 for no effect and ±100 for the full control effect
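Steps: dispense buffer (Tris pH 8.0, NaCl 300 mM, TCEP 1 mM, BSA, Tween 20); add 5X protein mix (GST-E1A, His-CtBP, 125 nM each); pin 23 nL compound; 2 h at 37 °C, dark; add 5X beads (50 ug/mL); 1 h; read.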
RORg inh = ROR gamma (mouse) transcription inhibition; P51450; Drosophila S2 Gal4-RORgamma UAS-luciferase reporter, 20 h; Potency, µM (highest dose often 53.6 µM), without a hit: top-dose activity change, negative = inhibition, hits mostly inhibitors; actives 5.4% (n = 310,000); AID 2551; also: potency is read from the fitted curve at half-maximal effect; % is scaled to controls: 0 for no effect and ±100 for the full control effect; nearly all actives have a fitted effect of over 60% in size
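Stably transfected Drosophila Schneider cells are the test system, with ROR gamma fused to Gal4 and luciferase under UAS control; luminescence is read after 20 hr of 700 uM copper sulfate induction at ambient temperature.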
p53 reactivator = restores transcriptional activity of mutant p53; H1299 p53-A138V BP100-luciferase reporter, luminescence, 24 h; Potency, µM (titrated, usually from 92.2 µM), without a hit: at the highest dose activity change, positive = activation, usual class: activators; actives 0.063% (n = 320,000); AID 504706; also: potency is read from the fitted curve at half-maximal effect; % of control where 0% means no effect; nearly all actives have a fitted effect of over 45% in size
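p53-null H1299 cells stably carrying temperature-sensitive p53-A138V and a BP100-luciferase reporter were pinned with compounds (4-point, 1:5 series) and held 24 hrs at 37 deg C. Luminescence was read 10 min after detection reagent.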
Six1-Eya2 inh = inhibitors of human Six1/Eya2 interaction; Q15475+O00167; AlphaScreen GST-Six1/His-Eya2 binding, biochemical; active compounds read low; activity change, % (concentration not given with the values); actives 0.56% (n = 360,000); AID 651725; in the data active = activity change below about -65%; inconclusive = mostly about -30% to -63%; also: % is scaled to controls: 0 for no effect and ±100 for the full control effect
Target sequence (O00167 whole entry, looked up): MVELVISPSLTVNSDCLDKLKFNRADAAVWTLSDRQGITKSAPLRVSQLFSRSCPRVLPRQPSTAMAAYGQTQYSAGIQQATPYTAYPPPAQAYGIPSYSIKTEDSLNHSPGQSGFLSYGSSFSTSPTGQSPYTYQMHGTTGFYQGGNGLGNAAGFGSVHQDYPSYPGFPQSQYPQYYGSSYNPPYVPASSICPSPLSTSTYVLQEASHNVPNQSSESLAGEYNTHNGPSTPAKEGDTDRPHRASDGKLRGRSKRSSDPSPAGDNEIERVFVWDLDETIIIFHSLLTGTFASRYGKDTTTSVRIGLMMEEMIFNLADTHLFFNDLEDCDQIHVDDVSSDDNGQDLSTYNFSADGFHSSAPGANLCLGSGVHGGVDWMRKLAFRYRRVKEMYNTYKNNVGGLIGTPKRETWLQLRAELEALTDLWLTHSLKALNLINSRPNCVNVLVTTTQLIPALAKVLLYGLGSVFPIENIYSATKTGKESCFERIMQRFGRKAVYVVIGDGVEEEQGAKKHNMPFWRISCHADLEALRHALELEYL
Target sequence (Q15475 whole entry, looked up): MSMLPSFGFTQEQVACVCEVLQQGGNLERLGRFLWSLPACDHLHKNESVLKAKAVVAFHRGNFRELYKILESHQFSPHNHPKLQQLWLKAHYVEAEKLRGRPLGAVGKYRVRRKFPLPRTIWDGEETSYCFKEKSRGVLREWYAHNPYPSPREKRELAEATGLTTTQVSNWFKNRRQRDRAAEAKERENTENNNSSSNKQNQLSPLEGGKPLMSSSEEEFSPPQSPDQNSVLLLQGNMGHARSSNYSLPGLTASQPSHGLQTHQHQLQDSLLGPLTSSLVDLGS
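Compounds are tested against tagged Six1 and Eya2 proteins bridged by glutathione donor and nickel acceptor beads; after a one-hour incubation at 37 °C without light, AlphaScreen emission is recorded.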
An asterisk follows results filed as active; ? = inconclusive; . = no result given. Most compounds without a hit are left out; they make up all but 5.4% or so of the library. Unless noted, calls follow the shape of the dose curve; as a rule, active = well fitted curve in the direction sought with a large enough effect; inconclusive = small, poorly fitted or top-dose-only effect, or another doubt; inactive = no such curve, though single readings can be large; an effect the other way counts as inactive or inconclusive.

SMILES | Gal4-VP16 FLuc | CtBP-E1A inh | RORg inh | p53 reactivator | Six1-Eya2 inh
CC(=O)Nc1nc(N)n(-c2ccccc2)n1 | -5% | -3 | -1% | . | 0
CCOC(=O)N1CCN(C(=O)C2CCC(=O)N(Cc3cccc(C(F)(F)F)c3)C2)CC1 (stereo unspecified) | -5% | -1 | -13% | 3% | 1
CCn1ccnc1CN(C)Cc1cn(-c2cc(C)ccc2C)nc1-c1ccccc1 | -3% | -14 | 4% | 2% | -15
O=C(N[C@@H](Cc1ccccc1)C(=O)OCc1ccccc1)c1nc[nH]c1C(=O)NCc1ccccc1 | ? | -24 | 10µM* | 0% | -2
COc1ccc(/C=N/NC(=O)c2ccccc2O)cc1Cn1cc(Cl)cn1 | 14µM* | 9 | 6.3µM* | 5% | 1
C#Cc1ccc([C@@H]2C=C(C(=O)OCC=C)O[C@H](OCc3ccc(CO)cc3)C2)cc1 | -7% | -4 | 30% | 0% | -6
O=C(c1ccc(Cl)cc1)N1CCN(c2ccnc3cc(Cl)ccc23)CC1 | 25µM* | 1 | ? | -8% | -2
O=[N+]([O-])c1cccc(C2(O)COc3ccccc3O2)c1 (stereo unspecified) | 2% | -16 | -16% | 4% | -20
O=C(NCCc1cccc(Cl)c1)c1cccs1 | ? | 8 | ? | -1% | 0
Cc1c(Cl)cn2c(=O)cc(CN3CCN(c4ccc(F)cc4)CC3)nc2c1Cl | 0% | . | 4% | 5% | .
O=C(C1=C[C@@H](C2CCCCC2)C[C@@H](OCc2ccc(CO)cc2)O1)N1CCN(Cc2ccccc2)CC1 | 13µM* | -9 | ? | 3% | -19
c1ccc(-c2nnc(SCc3ccncc3)o2)cc1 | . | 1 | . | . | 7
c1ccc(-c2csc3ncnc(NCCCN4CCOCC4)c23)cc1 | -20% | -1 | 8% | -12% | -4
COc1ccccc1/C=N/NC(=O)c1ccc(NC(=O)c2cccc([N+](=O)[O-])c2)cc1 | 0% | . | 30% | 1% | .
O=C(NNC(=S)Nc1ccccc1C(F)(F)F)C1CC1 | 6% | 8 | 20µM* | -1% | 0
C=C(C)COc1ccc(-c2[nH]ncc2Oc2ccccc2OCC)c(O)c1 | -9% | 0 | -7% | -16% | 3
O=C(O)c1ccc2c(c1)C(=O)N([C@@H](Cc1ccc(O)cc1)C(=O)O)C2=O | 6.3µM* | . | 2µM* | . | .
S=C(NN=C1CCCCCC1)Nc1ccc(Cl)cc1 | ? | 6 | ? | 7% | 0
O=C(NCC(=O)N1CCCC1)NN=Cc1ccccc1O | . | -77* | . | . | ?
CCc1nc(Nc2ccccc2F)c2oc3ccccc3c2n1 | 0% | 8 | -44% | 4% | 22
N#C/C(=C/c1ccco1)C(N)=S | -23% | -26 | -1% | -3% | -7
CCOc1ccc(-n2c(SCC(=O)Nc3ccc(CC)cc3)nc3n[nH]c(C)c3c2=N)cc1 | ? | 1 | ? | -5% | -2
Cc1ccsc1CNCC(O)c1ccccc1 (stereo unspecified) | 5% | 0 | -8% | . | -9
COc1ccc(NC(=S)NCCCCCC(=O)C[N+](=O)[O-])cc1 | ? | -6 | 4.5µM* | 18% | ?
COc1ncc2ncc(=O)n(C3CC3)c2n1 | 8% | . | -12% | . | .
SMILES | Gal4-VP16 FLuc | CtBP-E1A inh | RORg inh | p53 reactivator | Six1-Eya2 inh
COC(=O)[C@]12CCCCC=C1N(Cc1cccc3ccccc13)C(=O)[C@H](CC(=O)NCC1CCCCC1)C2 | . | -11 | . | . | -15
N#Cc1c(NC(=S)NC(=O)c2ccccc2)sc2c1CCCC2 | 10µM* | -5 | 6.3µM* | ? | -9
O=C(CN1CCN(c2ccc(F)cc2)CC1)Nc1cccnc1Cl | 3% | 0 | 4% | -10% | 3
O=C(N/N=C/c1cc2cc3c(cc2nc1Cl)OCCO3)c1ccccc1O | ? | 29 | ? | 9% | 13
O=C(Nc1nnc(-c2ccccc2)s1)c1ccccc1F | 1% | -15 | 13µM* | 22% | 1
CN(C)C(=O)COc1ccc(C(=O)/C=C/c2cccnc2)cc1 | ? | 4 | 18µM* | -15% | -2
